Reference: PubChem BioAssay (NCATS)
Results filed as inconclusive are left out. A number with no mark means an inactive call. Activity calls are given as the source filed them. The call rests on the fitted dose curve; in most records, active means well fitted inhibition curve with a large enough effect; inconclusive means small, poorly fitted or top-dose-only effect; inactive means no such curve, though single readings can be large or run the other way.

Biological target: Thioredoxin reductase 1, cytoplasmic (Rattus norvegicus) (UniProt O89049)
Test: qHTS Assay for Inhibitors of Mammalian Selenoprotein Thioredoxin Reductase 1 (TrxR1) (AID 488773); further: nearly all actives have a fitted effect of over 40% in size
Details: purified TrxR1 enzyme activity; Potency: inhibition; series mostly up to 57.1 µM; activity change, negative = inhibition: at the top concentration
Excerpt: The selenoprotein thioredoxin reductase (TrxR; EC 1.8.1.9) is a FAD containing homodimeric pyridine nucleotide-disulfide oxidoreductase with many cellular roles. Together with NADPH and its prime substrate thioredoxin (Trx), the enzyme forms the core of the Trx system. The mammalian Trx system exerts a wide spectrum of functions including redox regulation, antioxidant defense, regulation of transcription factors as well as support of cell growth and replication. Many of these functions involve the reduction of Trx, which may subsequently reduce a number of different substrates including ribonucleotide reductase, peroxiredoxins or NFkB. Mammalian TrxR itself also has a broad substrate specificity, reducing both protein and non-protein substrates, including low molecular weight compounds such as dehydroascorbate, lipoic acid, ubiquinone, and juglone. In addition, several drugs in clinical use for anticancer treatment are indeed known to target TrxR1.
This BioAssay is a validation of an NADPH fluorescence-based, dual-purpose qHTS rTrxR1 assay designed to find potential inhibitors and substrates of rTrxR1. For this particular BioAssay, actives are potential inhibitors. See related BioAssay for substrate data deposition.
Assay protocol: 2 uL of reagents (buffer in column 4 as negative control and 90 nM rTrxR1 in columns 1-3 and 5-48) were dispensed into Greiner black solid-bottom 1,536-well assay plates, followed by 1 uL of NADPH (400 uM final concentration) to each well. The plates were centrifuged at 1000 rpm for 15 seconds and subsequently incubated for 5 min at room temperature (~22 deg C) to allow for rTrxR1 reduction. Compounds (23 nL) were then transferred via Kalypsys pin tool equipped with 1536-pin array (10 nL slotted pins, V&P Scientific, San Diego, CA). In addition, a duplicate 2-fold serial dilution of the control compounds auranofin, a known gold-based TrxR1 inhibitor, and juglone (5-hydroxy-1,4-naphthoquinone), a natural TrxR1 substrate, were pin-transferred to columns 2 and 3, respectively. After incubation for 15 min at room temperature (~22 deg C), 1 uL of selenite (400 uM final concentration) were dispensed to each well. The plate was immediately transferred to a ViewLux high-throughput CCD imager (PerkinElmer), wherein kinetic measurements of NADPH fluorescence (Ex 340 nm, Em 450 nm) were acquired (8 minute kinetic read, see Table 1). Read 1 was utilized to assess the capacity of a compound to serve as an rTrxR1 substrate, i.e. a decrease in NADPH fluorescence compared to the no-compound background is an indication of a substrate behavior for that particular compound. For inhibitory activity of a compound, delta values, computed as the difference in fluorescence intensity between the first and last reads of an 8-minute time kinetic window, were used. All reagents were diluted in an assay buffer consisting of 50 mM Tris-HCl, pH 7.5, 2 mM EDTA, and 0.01% Tween-20.
Throughout the screen, reagent bottle and all liquid lines were made light-tight to minimize reagent degradation. All screening operations were performed on a fully integrated robotic system (Kalypsys, San Diego, CA) containing one RX-130 and two RX-90 anthropomorphic robotic arms (Staubli, Duncan, SC). Library plates were screened starting from the lowest and proceeding to the highest concentration, and a 'double-pinning' step of the highest concentration was required to access higher concentrations of compounds. Vehicle-only plates, with DMSO being pin-transferred to the columns 5-48, were inserted uniformly at the beginning and the end of each library in order to monitor and record any shifts in the background, which can be affected by reagent dispensers or loss in enzyme activity over time. Screening data were corrected, normalized, and concentration-effect relationships were derived by using publicly-available curve fitting algorithms developed in-house (http://ncgc.nih.gov/pub/openhts).
On the % scale 0 is the no-effect control and ±100 the full control effect; potency means the concentration at half of the fitted maximal effect.

Chain of Thioredoxin reductase 1, cytoplasmic (Rattus norvegicus) (O89049 whole entry, looked up): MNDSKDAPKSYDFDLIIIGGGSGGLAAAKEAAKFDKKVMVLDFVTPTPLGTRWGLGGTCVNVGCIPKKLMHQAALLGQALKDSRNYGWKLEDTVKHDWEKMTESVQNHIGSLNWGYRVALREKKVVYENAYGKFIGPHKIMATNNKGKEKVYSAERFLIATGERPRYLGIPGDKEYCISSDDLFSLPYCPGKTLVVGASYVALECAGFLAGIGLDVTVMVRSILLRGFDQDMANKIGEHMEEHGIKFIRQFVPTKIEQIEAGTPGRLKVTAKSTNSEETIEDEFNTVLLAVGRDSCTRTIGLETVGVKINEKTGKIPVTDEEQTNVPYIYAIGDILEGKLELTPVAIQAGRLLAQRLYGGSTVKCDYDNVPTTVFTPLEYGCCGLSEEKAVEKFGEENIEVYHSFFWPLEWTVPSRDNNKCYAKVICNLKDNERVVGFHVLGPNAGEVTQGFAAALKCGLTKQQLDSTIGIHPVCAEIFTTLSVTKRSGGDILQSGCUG

Structure (SMILES) | Potency | activity change, negative = inhibition [%]
NC1(C(=O)O)CCc2cc(C(=O)O)ccc21 (stereo not given) | 16.8 µM (active) | –
O=C(O)C1CN(CCCP(=O)(O)O)CCN1 (stereo not given) | – | -7.2
Cc1cccc(C)c1OCC(N)C(C)C (stereo not given) | – | -0.808
CC(=O)NCCc1c[nH]c2ccc(O)cc12 | – | -5.02
O=C(N[C@@H](Cc1ccccc1)C(=O)CCl)OCc1ccccc1 | 21.2 µM (active) | –
N[C@@H](CS(=O)O)C(=O)O | – | 0.7
Oc1cc(O)c2c(c1)O[C@H](c1ccc(O)c(O)c1)[C@@H](O)C2 | – | -3.26
O=C(O)Cc1ccc(O)c(O)c1 | 7.52 µM (active) | –
CCCN(CCc1ccccc1)C1CCc2c(O)cccc2C1 (stereo not given) | – | -12.7
O=C1OC(=O)C2C3CCC(O3)C12 (stereo not given) | – | -8.17
C[C@@H](NCCc1ccc(O)cc1)[C@@H](O)c1ccc(O)cc1 | – | 14.3
NC(=O)CNCCC(c1ccccc1)c1ccccc1 | – | 0.955
Cc1ccccc1/C=C/C1=NCCN1 | – | -24.3
CC(N)=O | – | 1.31
CC(=O)C(C)=O | – | -7.62
Brc1c(Br)c(Br)c2[nH]cnc2c1Br | – | -11.7
COC(=O)C1=C(C)NC(C)=C([N+](=O)[O-])C1c1ccccc1C(F)(F)F (stereo not given) | – | -0.748
Cn1c(=O)c2[nH]c(-c3ccc(S(=O)(=O)O)cc3)nc2n(C)c1=O | – | 53.3
[Li+] | – | -16
Cn1c(=O)c2[nH]c(C3CCCC3)nc2n(C)c1=O | – | 6.05

Structure (SMILES) | Potency | activity change, negative = inhibition [%]
CC(C)NC[C@H](O)COc1ccc(CC(N)=O)cc1 | – | -2.63
CSC(=N)N | – | -0.563
C=CCn1c(=O)c2c(nc(-c3ccc(S(=O)(=O)O)cc3)n2C)n(C)c1=O | – | 107
CC(C)C[C@H](NC(=O)[C@H](O)[C@H](N)Cc1ccccc1)C(=O)O | – | -5.61
COCc1nc2c([nH]1)c(=O)n(C)c(=O)n2CC(C)C | – | 4.34
COc1cc(C(O)C(=O)O)ccc1O (stereo not given) | – | -18.6
O=C1C2C=CC=CC2=NC(=S)N1CCN1CCC(=C(c2ccc(F)cc2)c2ccc(F)cc2)CC1 (stereo not given) | – | -1.48
N[C@H](C(=O)O)[C@H](O)C(=O)O | – | 2.19
Nc1ncnc2c1nc(Br)n2C1OC2COP(=O)(O)O[C@@H]2C1O (stereo not given in full) | – | -19.2
CC1C(=O)N(C)C(=O)c2nc[nH]c21 (stereo not given) | – | -5.78
CN1CC(O)C(O)C(O)C1CO (stereo not given) | – | -1.33
CN1Cc2sccc2C(c2ccc(O)c(O)c2)C1 (stereo not given) | 16.8 µM (active) | –
C=CC1(C)CC(=O)C2(O)C(C)(O1)C(OC(C)=O)C(O)C1C(C)(C)CCC(O)C12C (stereo not given) | – | 2.18
O=c1ccn([C@@H]2O[C@H](COP(=O)(O)OP(=O)(O)O)[C@@H](O)[C@H]2O)c(=O)[nH]1 | – | -2.09
C=CCN1CCc2cc(O)c(O)cc2C(c2ccccc2)C1 (stereo not given) | – | -19.3
OC[C@H]1O[C@H](n2cnc3c(N[C@H]4CCC[C@@H]4O)ncnc32)[C@H](O)[C@@H]1O | – | -7.52
CCCCCCN(CCCCCC)C(=O)Cc1c(-c2ccc(F)cc2)[nH]c2ccccc12 | – | 72.7
CC(C)NCC(O)COc1ccc(CC(N)=O)cc1 (stereo not given) | – | -2.4
O=C(O)c1cccnc1C(=O)O | – | -4.22
N=S(=O)(O)Cc1noc2ccccc12 | – | -5.56
